Assay results published in ChEMBL document CHEMBL3988442, “University of Dundee, Small-Polar-MMV Screening Library” (2021).

These compounds were tested against AMP-activated protein kinase, AMPK (Homo sapiens) (UniProt P54646+O43741+P54619+Q9UGJ0+Q9Y478+Q13131+Q9UGI9) (assay: AMP-dependent Kinase enzyme assay. An in vitro enzyme assay that detects ADP turnover that is directly proportional to AMPK activity. This uses naive AMPK that is activated during the assay with MK-8722). Settings: 30 µM.
Format: functional
Set-up: scale not given: direction of the effect not stated beside the values

Structure (SMILES)	Percent Effect
Cc1ccccc1N1CCCN(C(=O)CCc2nncn2C)CC1	-4.54%
CCC(=O)NC1CCCN(c2cncc(OCc3ccccc3)n2)C1 (stereo not given)	5.23%
CCS(=O)(=O)Nc1ccc2[nH]c(C3CCC3)nc2c1	-4.1%
CCOCCN1CCN(c2ncccc2C#N)CC1CC (stereo not given)	4.43%
CN(C)c1ccc(C(=O)Nc2ccn(Cc3ccccn3)n2)cn1	18.9%
CCC(C(=O)NC1(COC)CCCC1)n1cccn1 (stereo not given)	-12%
CCC(CNS(=O)(=O)c1cccc(C(=O)OC)c1)N1CCCC1 (stereo not given)	-8.76%
CS(=O)(=O)NC1CCN(Cc2coc(-c3ccc(Cl)cc3)n2)CC1	1.23%
CC(=O)NCCNC(=O)NCc1ccc(-n2ccc(C(F)(F)F)n2)cc1	-0.713%
COCCN(Cc1cnn(C)c1)c1nc2c(s1)c(C)nn2C	-0.701%
CC(C(=O)N1CCCC1)N1CCN(c2ncc(Cl)cn2)CC1 (stereo not given)	-1.02%
Cc1cc(C(=O)NCCC2CCN(C)CC2)ccc1N(C)S(C)(=O)=O	6.31%
CC(C)c1cc(NC(=O)Cn2ccc(=O)c3ccccc32)[nH]n1	4.99%
CC(C)c1nc(CN(C)C(=O)[C@H](N)Cc2ccc(Cl)cc2)cs1	2.32%
O=C(NCc1nc[nH]n1)c1cc(COc2cccc(F)c2)[nH]n1	2.9%
COCc1cc(N(C)Cc2cc(C(C)(C)C)n[nH]2)ncn1	-7.3%
Cc1cc(C(=O)N2CCNC(=O)C2)c(C)n1CC(F)(F)F	1.02%
CCOCCN1CCN(c2ccc(C#N)cn2)CC1	1.16%
COc1ncnc(N)c1CNCc1ccccc1-n1cccn1	-8.85%
O=C(C1CCCCN1Cc1nccn1CC(F)(F)F)N1CCCC1 (stereo not given)	-9.13%

Structure (SMILES)	Percent Effect
CC(C)(CNc1c(C#N)cnc2ccc(Cl)cc12)C(N)=O	6.25%
O=C(c1cnn[nH]1)N(Cc1ccncc1)CC1CCCO1 (stereo not given)	-5.18%
CSCC(C)(O)CNS(=O)(=O)c1ccc(Br)cc1 (stereo not given)	-4.9%
CCOc1ccccc1C(=O)NCc1nncn1C1CC1	-9.44%
O=C(CCn1cnnn1)N1CCCC(CO)(CCCc2ccccc2)C1 (stereo not given)	0.115%
Cc1sc(C(=O)N(C)S(C)(=O)=O)cc1-c1ccc(F)cc1	-2.1%
CCN(CC(=O)N(C)C)C(=O)c1ccc(-c2nc(C)cs2)cc1	8.68%
Cc1nc(C)n(CC2CCCN2c2ncnc3sccc23)n1 (stereo not given)	1.91%
CN1CCN(C2CCN(C(=O)CCC3CCCC3)CC2)CC1	7.72%
CCN(CC)S(=O)(=O)c1ccc(NC(=O)C(C)(C)C)cc1	3.46%
COC1CCCOC12CCN(C(=O)NCCc1cccs1)CC2 (stereo not given)	4.16%
Cc1noc(CNc2cc3c(cc2Cl)NC(=O)CO3)n1	1.17%
COC(=O)C1CN(Cc2ccn(-c3ccc(F)cc3)n2)C[C@@H](C)O1 (stereo not given in full)	-6.96%
Cc1ccc(OCCN(C)C2CCOC2=O)cc1 (stereo not given)	0.0432%
O=C(Nc1ccccc1C(=O)NCCN1CCOCC1)c1ccco1	-3.24%
Cc1cc(C(=O)N2CCN(c3ncc4c(n3)CCOC4)CC2)sc1C	16.3%
O=C(COCC1CCCO1)N(Cc1cccnc1)c1ccc(F)cc1 (stereo not given)	-8.95%
Cn1ccnc1-c1cn(CCCc2nnc(N)s2)nn1	-15.1%
C1=C(CNC2CCc3ncnn3C2)COc2ccccc21 (stereo not given)	10.9%
COC(=O)N1CCCCC1C(=O)N1CCC(c2ccncc2)CC1 (stereo not given)	1.07%
